Test results as given in PubChem BioAssay.

assay: CREB reporter modulators without forskolin, primary screen, cell-based, PC12, CRE-LacZ reporter, unstimulated (AID 1145); conditions: no forskolin, luminescence, 4.5 h, higher = more signal, called active from +8 up or from −8 down

z-score, inactive:
COCCOC(=O)N1C(=O)[C@@]2(c3cc(C#CCC(C(=O)OC)C(=O)OC)ccc31)[C@H](C(N)=O)[C@H]1C(=O)O[C@H](c3ccccc3)[C@H](c3ccccc3)N1[C@@H]2c1ccc(O)cc1 -0.168
COc1cc(OC)c(C(O)C2C=CC3C(=O)N(c4ccccc4)C(=O)C3N2Nc2ccc(C(C)C)cc2)cc1Br (stereo unspecified) 1.78
C#CCN1[C@@H](Cc2ccccc2)C(=O)O[C@H](Cc2ccccc2)[C@@H]1/C=C/C1CC1 2.12
CN(C)CCCNC(=O)[C@@H]1c2ccccc2C(=O)N(Cc2ccccc2C(F)(F)F)[C@H]1c1ccc(CO)cc1 -0.206
COc1ccc([Si](C)(C)[C@H]2[C@H](CCO)O[C@@]3(C(=O)N(Cc4ccc(NC(=O)[C@H](C)O)cc4)c4ccccc43)[C@@H]2C)cc1 5
CCOC(=O)C[C@H]1[C@H](OC(=O)c2ccccc2-c2ccccc2)[C@@H](NC(=O)c2ccc3ccccc3c2)c2cc(OCCCO)ccc2N1C(=O)Cc1ccc(OC)cc1 3.37
COCCCN1C(=O)[C@@]2(c3ccc([N+](=O)[O-])cc3)CC(=O)N(CC34CC5CC(CC(C5)C3)C4)[C@@H]2c2ccc(CO)cc21 -1.32
C=C1C(=O)C=C2CN(C(=O)c3ccccc3)[C@@](Cc3ccc(OC)cc3)(C(=O)OC)[C@@H]12 0.387
C=CCNC(=O)[C@H]1[C@@H]2C(=O)O[C@@H](c3ccccc3)[C@@H](c3ccccc3)N2[C@@H](c2ccc(OCCO)cc2)[C@]12C(=O)Nc1ccccc12 0.389
COCCOC(=O)N1C(=O)[C@@]2(c3ccccc31)[C@H](c1ccc(O)cc1)N1[C@H](c3ccccc3)[C@H](c3ccccc3)OC(=O)[C@H]1[C@@H]2C(=O)N1CCCCCCC1 0.0816
C[N+](C)(C)CCCCNC(=O)[C@H]1C[C@H]2C(=O)N[C@@H](Cc3ccccc3)C(=O)N2[C@H]1c1cccc(OCCO)c1 -0.13
CC(C)[Si](C#CCCc1ccccc1)(O[C@H](c1ccccc1)c1cn(Cc2ccccc2)nn1)C(C)C -0.0989
COc1ccc([Si](C)(C)[C@@H]2[C@@H](CC(=O)N3Cc4ccccc4C[C@H]3CO)O[C@]3(C(=O)N(Cc4cccc(N5CCOC5=O)c4)c4ccccc43)[C@H]2C)cc1 -0.491
CN1C(=O)[C@@H]2[C@@H](CC(COc3ccccc3)=C3[C@@H](CCc4ccccc4)OB(O)C[C@@H]32)C1=O 1.76
COc1cc(C(O)C2C=CC3C(=O)N(c4ccccc4)C(=O)C3N2Nc2ccccc2F)cc(OC)c1OC (stereo unspecified) 1.61
CCCCN1CC=CC23O[C@@H]4/C=C\CCCOC(=O)C4[C@H]2C(=O)N(C(CO)C(C)C)[C@@H]3C1=O (stereo partly specified) -0.22
O=C1N(CCS(=O)(=O)c2ccccc2)c2ccccc2C[C@]12N=C(c1ccc(OCCCO)cc1)O[C@@H]2c1ccccc1 0.0219
O=C1NC(=O)C2C1C=CC(C(O)c1ccc([N+](=O)[O-])cc1)N2Nc1ccccn1 (stereo unspecified) -0.133
O=C1[C@H]2C=C(I)[C@H](C[C@@H]2OCCCCCCO)[C@@]12CO2 1.21
CN(C)C(=O)[C@]1(Cc2ccccc2)N=C(c2ccc(OCCCO)cc2)O[C@@H]1c1ccccc1CN=[N+]=[N-] -0.655
Cc1ccc(C(C)CC(O)C2C=CC3C(=O)N(C)C(=O)C3N2Nc2ccccc2)o1 (stereo unspecified) 0.25
CCCCCCc1nc(-c2ccc(-c3ccc(Cl)c(Cl)c3)o2)cc2c1[Si](C(C)C)(C(C)C)OC2 -0.621
CC1CC/C=C\[C@H]2OC34C=CCN(c5ccc(Cl)cc5)C(=O)[C@H]3N(CCCCCCO)C(=O)[C@]4(C)C2C(=O)O1 (stereo partly specified) 1
C=C(CCCC)/C(=C/C[C@H](OC(=O)c1ccncc1)c1cccc(OCCO)c1)c1cnc2ccccc2c1 2.6
C[C@@H]1ON(c2ccccc2)[C@H](c2ccccc2)[C@H]1C(=O)O 0.308
CCOC(=O)C1=CC[C@@H](c2ccc(OC)cc2)N(S(=O)(=O)c2ccc(C)cc2)[C@H]1CC -0.882
COC(=O)[C@@]1(Cc2ccc(OC)cc2)[C@H]2c3cc(C(=O)N(C)C)[nH]c3C[C@H]2CN1C(=O)c1ccccc1 0.383
CCCCC(O)C1C=CC2C(=O)N(c3ccccc3)C(=O)C2N1Nc1ccccc1 (stereo unspecified) 0.257
CC(C)OC(=O)CC(=O)CC(O)c1cccc([N+](=O)[O-])c1 (stereo unspecified) -0.676
O=C1NC(=O)C2C1C=CC(C(O)c1ccc(B(O)O)cc1)N2Nc1ccc(Cl)cc1Cl (stereo unspecified) -0.515
O=C1c2ccccc2[C@@]2(Cc3ccccc3N(Cc3ccccc3)C2=O)[C@H](c2ccc(CO)cc2)N1Cc1ccccc1Cl -0.322
CO[C@H]1O[C@H](CO)[C@@H](OC(=O)Nc2ccccc2)[C@H](OC(=O)Nc2ccccc2)[C@H]1OC(=O)Nc1ccccc1 1.04
COCCCNC(=O)[C@@]1(CCS(=O)(=O)c2ccccc2)COC(c2ccc(OCCCO)cc2)=N1 0.918
COc1ccc(C(O)C2C=CC3C(=O)NC(=O)C3N2Nc2ccc(Cl)cc2Cl)c2ccccc12 (stereo unspecified) 1.01
O=C1C[C@@](C(=O)O)(c2ccc([N+](=O)[O-])cc2)[C@@H](c2ccc(CO)cc2)N1C1CCCCC1 -0.179
CC(C)(C)N1CC=CC23O[C@@H]4/C=C\CCCOC(=O)C4[C@H]2C(=O)N(CCCCCO)[C@@H]3C1=O (stereo partly specified) 0.191
